The subject of the assay is AmpC beta-lactamase (E. coli). In words: AmpC inhibition relative to DMSO; higher = more inhibition. The method, then:
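Aggregation counter-screen: inhibition of E. coli AmpC beta-lactamase (5 nM, nitrocefin substrate, 50 mM sodium phosphate pH 7.0, RT, 5 min) by KAT inhibitors at 4, 11, 33 and 100 uM, with or without 0.01% Triton X-100. Percent inhibition is relative to DMSO controls. Four technical replicates.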

The mark [1] stands for this setting: 4 µM, detergent: 0.01% Triton X-100.
Setting [2] is: 11 µM, detergent: 0.01% Triton X-100.
Where [3] appears, read: 33 µM, detergent: 0.01% Triton X-100.
Where [4] appears, read: 100 µM, detergent: 0.01% Triton X-100.
Setting [5] is: 100 µM, detergent: no detergent.

± gives the standard deviation of the averaged measurements.

In the case of `CCCCCOc1ccc(/C=C\c2cccc(O)c2C(=O)O)cc1`, the AmpC inhibition is, setting by setting: under setting [1], -1.02 ± 4.7%; (4 µM, detergent: no detergent) -1.47 ± 3.3%; under setting [2], 7.71 ± 5.1%; (11 µM, detergent: no detergent) 27.2 ± 7.2%; under setting [3], 5.08 ± 5.7%; (33 µM, detergent: no detergent) 69 ± 16%. For the same compound, the AmpC inhibition turned out to be 14 ± 3% under setting [4] and 99.2 ± 1.4% under setting [5].
On to `COC1=CC=C(S(=O)(O/N=C2C=C(C(C(C)=C\2)=O)C)=O)C=C1`, for which the AmpC inhibition under setting [1] was 2.45 ± 1.2%; the AmpC inhibition (4 µM, detergent: no detergent) is -3.63 ± 5.6%; the AmpC inhibition under setting [2] is 6.48 ± 2.3%; the AmpC inhibition (11 µM, detergent: no detergent) came out at 3.85 ± 1.5%; the AmpC inhibition under setting [3] was 6.35 ± 3.8%; the AmpC inhibition (33 µM, detergent: no detergent) amounted to 0.996 ± 9.5%. In addition, the AmpC inhibition was 8.37 ± 3.3% under setting [4] and -1.7 ± 3.7% under setting [5].
On to `CC1=NN(c2ccc(C(=O)O)cc2)C(=O)/C1=C\c1ccc(-c2cc(C)c(C)cc2[N+](=O)[O-])o1`, for which the AmpC inhibition is, setting by setting: under setting [1], 1.81 ± 2.9%; (4 µM, detergent: no detergent) -0.0252 ± 5.8%; under setting [2], 8.78 ± 2.2%; (11 µM, detergent: no detergent) -41.4 ± 11%; under setting [3], 5.34 ± 3.4%; (33 µM, detergent: no detergent) -43.6 ± 23%. Also, the AmpC inhibition runs as follows: under setting [4], 5.65 ± 3.5%; under setting [5], 4.46 ± 2.3%.
Consider `COc1cc(/C=C/C(=O)CC(=O)/C=C/c2ccc(O)c(OC)c2)ccc1O`, for which the AmpC inhibition is 10.4 ± 4.2% under setting [1]; 5.89 ± 9% (4 µM, detergent: no detergent); 5.4 ± 4.4% under setting [2]; 39.2 ± 7.2% (11 µM, detergent: no detergent); -1.8 ± 2.5% under setting [3]; 71.1 ± 12% (33 µM, detergent: no detergent). Further, the AmpC inhibition was -2.46 ± 13% under setting [4] and 67.3 ± 7.6% under setting [5].
For the compound `ClC1=CC=C(C2=CSC(N/N=C3CCCC/3)=N2)C=C1`, the AmpC inhibition reads like this: under setting [1], 5.11 ± 3.4%; (4 µM, detergent: no detergent) 11.8 ± 4.8%; under setting [2], 4.35 ± 2.1%; (11 µM, detergent: no detergent) 6.62 ± 2.3%; under setting [3], 1.83 ± 7%; (33 µM, detergent: no detergent) 14.2 ± 9%. For the same compound, the AmpC inhibition turned out to be 7.09 ± 4.1% under setting [4] and 1.99 ± 3.6% under setting [5].
